# Laboratory results taken from ChEMBL document CHEMBL2218924, “A broad activity screen in support of a chemogenomic map for kinase signalling research and drug discovery” (Biochem J, 2013).
# Assays:
# [1] = molecular target: Serine/threonine-protein kinase WNK2 (Homo sapiens) (UniProt Q9Y3S1); conditions: at 10 µM
# [2] = molecular target: Serine/threonine-protein kinase WNK3 (Homo sapiens) (UniProt Q9BYP7); conditions: at 1 µM
# [3] = molecular target: Serine/threonine-protein kinase WNK3 (Homo sapiens) (UniProt Q9BYP7); conditions: at 10 µM
# [4] = molecular target: Tyrosine-protein kinase Yes (Homo sapiens) (UniProt P07947); conditions: at 1 µM
# Sequence of Tyrosine-protein kinase Yes (Homo sapiens) (P07947 2-543 limits assumed): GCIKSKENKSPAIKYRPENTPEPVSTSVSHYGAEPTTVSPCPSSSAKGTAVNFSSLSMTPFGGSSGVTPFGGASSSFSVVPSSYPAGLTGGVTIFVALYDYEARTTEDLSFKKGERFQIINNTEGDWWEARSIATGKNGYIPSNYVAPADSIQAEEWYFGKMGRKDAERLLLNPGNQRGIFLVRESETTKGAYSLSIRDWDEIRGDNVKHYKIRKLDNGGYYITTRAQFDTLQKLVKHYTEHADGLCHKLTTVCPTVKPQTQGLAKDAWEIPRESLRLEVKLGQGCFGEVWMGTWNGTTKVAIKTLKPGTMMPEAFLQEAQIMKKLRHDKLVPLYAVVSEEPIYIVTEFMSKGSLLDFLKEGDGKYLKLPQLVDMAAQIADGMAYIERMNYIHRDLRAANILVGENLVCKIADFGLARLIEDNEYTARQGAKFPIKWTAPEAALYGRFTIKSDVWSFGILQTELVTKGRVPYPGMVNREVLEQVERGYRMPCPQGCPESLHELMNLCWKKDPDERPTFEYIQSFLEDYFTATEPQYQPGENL
# [5] = molecular target: Tyrosine-protein kinase Yes (Homo sapiens) (UniProt P07947); conditions: at 10 µM
# [6] = molecular target: T1, Tyrosine-protein kinase ZAP-70 (Homo sapiens) (UniProt P43403); conditions: at 1 µM
# T1 sequence (whole entry): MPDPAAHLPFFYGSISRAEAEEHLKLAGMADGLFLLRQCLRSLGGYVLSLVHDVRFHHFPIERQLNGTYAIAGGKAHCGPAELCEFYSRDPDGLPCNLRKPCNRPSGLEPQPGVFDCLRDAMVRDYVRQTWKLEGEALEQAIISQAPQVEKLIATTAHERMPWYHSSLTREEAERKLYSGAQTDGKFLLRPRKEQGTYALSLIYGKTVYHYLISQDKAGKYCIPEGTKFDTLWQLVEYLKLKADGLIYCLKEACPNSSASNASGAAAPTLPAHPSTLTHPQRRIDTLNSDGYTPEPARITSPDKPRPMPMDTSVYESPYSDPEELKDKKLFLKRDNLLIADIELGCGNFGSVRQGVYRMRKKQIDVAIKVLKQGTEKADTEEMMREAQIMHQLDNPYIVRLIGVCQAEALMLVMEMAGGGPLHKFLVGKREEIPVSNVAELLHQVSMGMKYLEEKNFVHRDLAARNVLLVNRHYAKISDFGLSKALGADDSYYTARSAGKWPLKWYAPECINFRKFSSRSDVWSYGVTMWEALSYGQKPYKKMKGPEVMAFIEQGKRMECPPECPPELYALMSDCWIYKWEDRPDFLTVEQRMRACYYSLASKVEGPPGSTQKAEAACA
# [7] = molecular target: Death-associated protein kinase 3 (Homo sapiens) (UniProt O43293); conditions: at 1 µM
# Sequence of Death-associated protein kinase 3 (Homo sapiens) (O43293 whole entry, looked up): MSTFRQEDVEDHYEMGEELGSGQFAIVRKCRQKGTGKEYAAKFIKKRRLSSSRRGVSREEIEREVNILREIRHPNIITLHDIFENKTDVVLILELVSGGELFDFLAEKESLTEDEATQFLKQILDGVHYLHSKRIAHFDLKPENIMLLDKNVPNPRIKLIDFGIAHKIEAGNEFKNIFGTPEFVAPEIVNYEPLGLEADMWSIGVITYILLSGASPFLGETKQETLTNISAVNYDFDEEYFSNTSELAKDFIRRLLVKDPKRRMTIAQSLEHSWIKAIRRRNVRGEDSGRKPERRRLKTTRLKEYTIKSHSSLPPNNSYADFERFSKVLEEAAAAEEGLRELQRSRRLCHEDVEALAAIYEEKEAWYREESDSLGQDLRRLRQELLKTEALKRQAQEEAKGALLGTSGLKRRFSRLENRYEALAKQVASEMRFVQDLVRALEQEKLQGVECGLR
# [8] = molecular target: Death-associated protein kinase 3 (Homo sapiens) (UniProt O43293); conditions: at 10 µM
# [9] = molecular target: RAF proto-oncogene serine/threonine-protein kinase (Homo sapiens) (UniProt P04049); conditions: at 1 µM
# [10] = molecular target: RAF proto-oncogene serine/threonine-protein kinase (Homo sapiens) (UniProt P04049); conditions: at 10 µM
# [11] = molecular target: Mast/stem cell growth factor receptor Kit (Homo sapiens) (UniProt P10721); conditions: at 1 µM
# Sequence of Mast/stem cell growth factor receptor Kit (Homo sapiens) (P10721 whole entry): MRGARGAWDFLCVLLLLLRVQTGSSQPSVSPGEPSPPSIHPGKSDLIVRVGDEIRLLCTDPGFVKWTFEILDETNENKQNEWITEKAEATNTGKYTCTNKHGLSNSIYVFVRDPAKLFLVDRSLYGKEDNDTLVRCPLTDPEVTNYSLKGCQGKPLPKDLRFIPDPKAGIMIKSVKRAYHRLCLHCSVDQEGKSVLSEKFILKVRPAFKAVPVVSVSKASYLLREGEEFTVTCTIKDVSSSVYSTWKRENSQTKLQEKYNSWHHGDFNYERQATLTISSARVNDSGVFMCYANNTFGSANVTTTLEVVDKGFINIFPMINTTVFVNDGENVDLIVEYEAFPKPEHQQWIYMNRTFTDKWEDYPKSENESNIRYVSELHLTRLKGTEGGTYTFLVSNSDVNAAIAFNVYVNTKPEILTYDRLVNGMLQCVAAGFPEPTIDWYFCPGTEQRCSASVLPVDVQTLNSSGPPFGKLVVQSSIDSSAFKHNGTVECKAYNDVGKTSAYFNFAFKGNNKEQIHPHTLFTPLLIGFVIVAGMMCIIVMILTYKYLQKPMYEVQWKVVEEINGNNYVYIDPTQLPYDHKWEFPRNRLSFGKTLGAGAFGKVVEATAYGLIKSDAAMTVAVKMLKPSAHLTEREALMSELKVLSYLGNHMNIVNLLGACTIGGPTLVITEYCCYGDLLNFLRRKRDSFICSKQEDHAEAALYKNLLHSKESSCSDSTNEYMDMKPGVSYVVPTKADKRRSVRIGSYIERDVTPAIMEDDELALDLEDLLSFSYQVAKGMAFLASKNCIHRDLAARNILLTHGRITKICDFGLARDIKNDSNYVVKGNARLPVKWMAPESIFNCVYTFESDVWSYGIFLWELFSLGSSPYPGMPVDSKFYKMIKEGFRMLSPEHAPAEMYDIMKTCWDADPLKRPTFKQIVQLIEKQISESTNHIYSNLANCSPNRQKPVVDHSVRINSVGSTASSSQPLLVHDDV
# [12] = molecular target: Mast/stem cell growth factor receptor Kit (Homo sapiens) (UniProt P10721); conditions: at 10 µM
# [13] = molecular target: Proto-oncogene tyrosine-protein kinase Src (Homo sapiens) (UniProt P12931); conditions: at 1 µM
# Sequence of Proto-oncogene tyrosine-protein kinase Src (Homo sapiens) (P12931 2-536 limits assumed): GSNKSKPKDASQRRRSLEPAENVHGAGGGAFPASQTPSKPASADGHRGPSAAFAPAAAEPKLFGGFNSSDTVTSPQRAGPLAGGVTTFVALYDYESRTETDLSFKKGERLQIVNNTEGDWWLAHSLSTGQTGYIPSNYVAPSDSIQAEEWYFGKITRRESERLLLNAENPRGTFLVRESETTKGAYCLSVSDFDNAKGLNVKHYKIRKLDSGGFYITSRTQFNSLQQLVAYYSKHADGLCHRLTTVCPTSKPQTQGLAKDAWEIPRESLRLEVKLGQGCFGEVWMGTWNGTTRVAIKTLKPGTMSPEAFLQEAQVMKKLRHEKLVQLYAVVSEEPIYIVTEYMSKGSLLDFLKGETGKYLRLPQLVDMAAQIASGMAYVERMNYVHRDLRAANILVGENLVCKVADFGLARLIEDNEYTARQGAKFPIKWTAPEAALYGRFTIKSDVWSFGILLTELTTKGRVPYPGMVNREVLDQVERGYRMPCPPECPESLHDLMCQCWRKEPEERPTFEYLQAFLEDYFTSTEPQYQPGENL
# [14] = molecular target: Proto-oncogene tyrosine-protein kinase Src (Homo sapiens) (UniProt P12931); conditions: at 10 µM
# [15] = molecular target: T2, Eukaryotic elongation factor 2 kinase (Homo sapiens) (UniProt O00418); conditions: at 1 µM
# T2 sequence (whole entry): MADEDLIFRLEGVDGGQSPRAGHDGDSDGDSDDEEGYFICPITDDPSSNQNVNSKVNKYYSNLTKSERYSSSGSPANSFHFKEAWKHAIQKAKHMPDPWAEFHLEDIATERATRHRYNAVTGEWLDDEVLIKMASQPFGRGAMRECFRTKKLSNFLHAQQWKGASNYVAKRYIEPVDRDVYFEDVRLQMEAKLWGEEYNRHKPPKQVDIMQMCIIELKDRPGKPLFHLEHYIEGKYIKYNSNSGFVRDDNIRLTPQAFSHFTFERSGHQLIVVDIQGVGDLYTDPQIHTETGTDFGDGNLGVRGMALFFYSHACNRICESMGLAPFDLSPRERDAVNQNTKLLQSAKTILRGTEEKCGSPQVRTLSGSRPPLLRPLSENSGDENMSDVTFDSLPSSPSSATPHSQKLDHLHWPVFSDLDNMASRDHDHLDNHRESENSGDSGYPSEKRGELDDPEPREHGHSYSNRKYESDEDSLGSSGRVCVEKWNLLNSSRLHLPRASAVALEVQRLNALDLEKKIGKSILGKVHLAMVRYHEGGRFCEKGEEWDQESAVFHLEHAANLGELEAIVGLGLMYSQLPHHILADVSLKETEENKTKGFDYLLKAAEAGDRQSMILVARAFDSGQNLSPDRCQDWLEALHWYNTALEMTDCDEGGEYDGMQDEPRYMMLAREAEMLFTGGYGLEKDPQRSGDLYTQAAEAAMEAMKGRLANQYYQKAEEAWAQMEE
# [16] = molecular target: T2, Eukaryotic elongation factor 2 kinase (Homo sapiens); conditions: at 10 µM
# [17] = molecular target: Serine/threonine-protein kinase mTOR (Homo sapiens) (UniProt P42345); conditions: at 1 µM
# [18] = molecular target: Serine/threonine-protein kinase mTOR (Homo sapiens) (UniProt P42345); conditions: at 10 µM
# [19] = molecular target: Serine/threonine-protein kinase mTOR (Homo sapiens) (UniProt P42345); conditions: at 1 µM; remark: listed apart in the source
# [20] = molecular target: Serine/threonine-protein kinase mTOR (Homo sapiens) (UniProt P42345); conditions: at 10 µM; remark: listed apart in the source
# Sequence of Serine/threonine-protein kinase WNK2 (Homo sapiens) (Q9Y3S1 whole entry): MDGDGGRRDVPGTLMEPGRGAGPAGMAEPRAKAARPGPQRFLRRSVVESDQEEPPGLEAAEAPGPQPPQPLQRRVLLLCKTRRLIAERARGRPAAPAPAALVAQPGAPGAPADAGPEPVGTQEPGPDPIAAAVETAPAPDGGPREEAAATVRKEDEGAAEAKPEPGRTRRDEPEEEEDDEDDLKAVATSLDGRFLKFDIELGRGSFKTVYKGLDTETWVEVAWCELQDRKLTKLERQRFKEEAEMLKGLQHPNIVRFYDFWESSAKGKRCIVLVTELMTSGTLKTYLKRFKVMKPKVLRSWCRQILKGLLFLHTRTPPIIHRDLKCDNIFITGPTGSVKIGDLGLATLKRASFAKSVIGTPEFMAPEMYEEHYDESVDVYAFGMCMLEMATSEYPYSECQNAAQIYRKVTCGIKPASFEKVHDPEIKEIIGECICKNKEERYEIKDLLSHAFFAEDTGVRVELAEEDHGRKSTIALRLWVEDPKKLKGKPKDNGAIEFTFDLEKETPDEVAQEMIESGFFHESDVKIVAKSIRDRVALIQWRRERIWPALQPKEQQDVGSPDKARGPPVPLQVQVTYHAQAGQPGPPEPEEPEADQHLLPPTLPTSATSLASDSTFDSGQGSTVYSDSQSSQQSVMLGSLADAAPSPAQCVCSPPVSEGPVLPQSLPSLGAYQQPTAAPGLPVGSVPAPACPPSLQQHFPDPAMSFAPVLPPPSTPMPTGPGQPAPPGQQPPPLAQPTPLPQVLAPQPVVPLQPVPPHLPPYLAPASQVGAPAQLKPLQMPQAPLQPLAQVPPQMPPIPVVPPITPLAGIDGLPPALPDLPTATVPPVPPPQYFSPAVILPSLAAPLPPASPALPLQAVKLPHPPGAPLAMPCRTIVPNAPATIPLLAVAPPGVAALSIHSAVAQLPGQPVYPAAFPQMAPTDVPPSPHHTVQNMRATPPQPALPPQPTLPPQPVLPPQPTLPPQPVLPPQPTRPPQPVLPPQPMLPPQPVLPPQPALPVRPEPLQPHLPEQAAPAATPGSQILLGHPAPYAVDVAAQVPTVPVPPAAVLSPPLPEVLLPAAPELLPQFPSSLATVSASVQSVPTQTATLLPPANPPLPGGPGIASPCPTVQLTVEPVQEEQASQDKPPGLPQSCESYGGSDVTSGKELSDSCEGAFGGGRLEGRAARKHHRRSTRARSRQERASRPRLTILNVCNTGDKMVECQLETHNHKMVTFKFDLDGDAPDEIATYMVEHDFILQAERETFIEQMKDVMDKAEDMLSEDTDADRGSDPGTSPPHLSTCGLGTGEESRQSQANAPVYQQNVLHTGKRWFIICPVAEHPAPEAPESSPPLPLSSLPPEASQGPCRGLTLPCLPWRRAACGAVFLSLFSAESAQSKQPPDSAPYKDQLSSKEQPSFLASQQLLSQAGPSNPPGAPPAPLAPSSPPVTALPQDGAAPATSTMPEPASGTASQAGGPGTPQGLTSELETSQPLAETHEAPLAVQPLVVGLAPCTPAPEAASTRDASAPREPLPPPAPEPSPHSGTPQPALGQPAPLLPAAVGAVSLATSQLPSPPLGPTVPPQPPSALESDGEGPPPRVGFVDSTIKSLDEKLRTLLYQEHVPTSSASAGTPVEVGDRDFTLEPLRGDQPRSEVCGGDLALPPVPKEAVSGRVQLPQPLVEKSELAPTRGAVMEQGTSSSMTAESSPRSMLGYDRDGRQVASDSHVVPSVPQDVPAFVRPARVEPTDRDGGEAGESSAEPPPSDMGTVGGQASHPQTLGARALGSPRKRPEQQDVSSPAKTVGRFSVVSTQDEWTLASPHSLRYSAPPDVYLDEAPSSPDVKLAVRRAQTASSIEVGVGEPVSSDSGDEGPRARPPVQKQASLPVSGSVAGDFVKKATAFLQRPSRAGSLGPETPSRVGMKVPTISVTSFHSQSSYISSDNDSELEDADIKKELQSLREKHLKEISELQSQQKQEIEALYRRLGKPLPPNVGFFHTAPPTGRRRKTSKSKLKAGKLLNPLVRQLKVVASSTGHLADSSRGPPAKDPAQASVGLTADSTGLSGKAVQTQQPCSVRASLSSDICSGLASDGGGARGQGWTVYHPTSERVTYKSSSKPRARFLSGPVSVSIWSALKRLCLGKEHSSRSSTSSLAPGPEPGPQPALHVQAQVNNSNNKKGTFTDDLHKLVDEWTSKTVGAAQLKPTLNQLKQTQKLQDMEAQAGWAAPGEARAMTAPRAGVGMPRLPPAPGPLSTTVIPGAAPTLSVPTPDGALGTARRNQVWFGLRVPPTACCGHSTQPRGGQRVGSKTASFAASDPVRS
Compound,residual activity [1] [%],residual activity [2],residual activity [3] [%],residual activity [4] [%],residual activity [5] [%],residual activity [6] [%],residual activity [7] [%],residual activity [8] [%],residual activity [9] [%],residual activity [10] [%],residual activity [11] [%],residual activity [12] [%],residual activity [13] [%],residual activity [14] [%],residual activity [15],residual activity [16] [%],residual activity [17] [%],residual activity [18] [%],residual activity [19] [%],residual activity [20] [%]
CCC(=O)Nc1ccc2ncnc(Nc3cccc(Br)c3)c2c1,80,95% (inactive),80,85,50,86,75,100,77,90,109,103,88,89,94% (inactive),107,106,104,123,101
COc1ccc(OC)c2c(=S)c3ccccc3[nH]c12,87,89% (inactive),89,100,100,90,93,90,87,83,93,93,118,93,–,–,100,84,119,76
O=C1Nc2cc(Br)ccc2/C1=C1/Nc2ccccc2/C1=N\O,91,93% (inactive),93,1,4,97,38,18,77,68,18,21,2,3,94% (inactive),89,76,76,119,82
O=C(Nc1cccc(Nc2cc(Nc3cccc(C(F)(F)F)c3)ncn2)c1)C1CC1,81,95% (inactive),85,76,60,97,89,112,91,87,106,100,110,64,–,–,105,105,104,102
COc1ccc(C(=O)Nc2sc3c(c2C(N)=O)CCCC3)cc1OC,84,101% (inactive),94,106,90,103,76,106,87,94,85,87,76,104,–,–,101,104,95,88
CO[C@@H]1[C@H](N(C)C(=O)c2ccccc2)C[C@H]2O[C@]1(C)n1c3ccccc3c3c4c(c5c6ccccc6n2c5c31)C(=O)NC4,60,91% (inactive),76,5,4,70,56,59,80,90,65,39,40,24,–,–,95,103,107,83
Oc1c2ccccc2c2c3c(cccc13)N=N2,77,87% (inactive),77,98,51,94,87,45,69,61,91,30,89,64,–,92,104,77,–,84
O=C(Nc1cccc(Nc2nccc(Nc3cccc(C(F)(F)F)c3)n2)c1)C1CC1,50,90% (inactive),65,56,51,113,84,49,89,85,94,46,56,12,93% (inactive),101,79,83,71,84
NC(=O)c1ccc2[nH]c(-c3ccc(Oc4ccc(Cl)cc4)cc3)nc2c1,78,93% (inactive),86,112,105,95,92,106,75,74,106,90,108,92,89% (inactive),140,123,96,113,110
Oc1ccc(Nc2nc(-c3ccc(Cl)cc3)cs2)cc1,99,109% (inactive),91,123,92,115,110,133,84,84,110,76,116,93,–,–,102,83,103,106
CO[C@H]1[C@@H](OC)C[C@H](C)[C@@H](OC)C2=CC(=O)C=C(NC(=O)/C(C)=C/C=C/[C@H](OC)[C@@H](OC(N)=O)/C(C)=C/[C@@H]1C)C2=O,90,112% (inactive),106,101,90,98,108,96,93,85,104,98,101,92,–,–,95,103,77,89
C[C@@H](N)[C@H]1CC[C@H](C(=O)Nc2ccncc2)CC1,90,106% (inactive),102,108,94,92,101,99,100,108,107,106,100,103,96% (inactive),–,105,99,109,117
CC[n+]1c(/C=C/N(C)c2ccccc2)n(-c2ccccc2)c2ccc(-c3nc4ccccc4s3)cc21,35,100% (inactive),44,105,100,117,100,73,105,98,123,106,85,128,–,–,85,86,84,79
Oc1n[nH]c2nnc(-c3c(-c4ccccc4)nn4ccccc34)cc12,86,92% (inactive),83,104,91,105,66,48,73,77,94,104,95,87,–,–,97,76,102,76
CN(C)c1ccc(/C=C2\C(=O)Nc3ccccc32)cc1,76,117% (inactive),90,98,64,121,108,97,94,85,24,4,87,85,–,–,78,101,78,89
CCN(CC)CCCCN1c2ccccc2Oc2ccc(Cl)cc21,89,126% (inactive),104,106,94,113,99,109,93,100,121,107,81,109,104% (inactive),131,110,110,70,98
O=C1NC(=O)c2c1c1c3ccccc3[nH]c1c1[nH]c3cc(Br)ccc3c21,85,85% (inactive),82,95,88,95,102,91,82,82,107,94,117,93,–,–,117,106,76,113
O=C1NC(=O)/C(=C/c2ccc3c(c2)OC(F)(F)O3)S1,85,104% (inactive),98,117,116,116,102,98,92,101,116,102,91,106,85% (inactive),104,82,90,106,104
O=C(O)c1ccc2c3c1cccc3c(=O)n1c3ccccc3nc21,106,111% (inactive),97,118,103,113,60,14,83,89,122,119,120,95,–,–,105,59,98,39
Nc1n[nH]c2nnc(-c3c(-c4ccccc4)nn4ccccc34)cc12,90,83% (inactive),86,93,33,100,105,88,80,62,95,108,103,77,–,–,113,97,129,87
CC(C)n1cnc2/c(=N/c3cccc(Cl)c3)nc(NCCO)[nH]c21,52,88% (inactive),57,27,2,98,103,93,70,31,108,94,54,7,–,–,114,96,82,101
CCOc1cc2ncnc(Nc3cccc(Br)c3)c2cc1OCC,79,99% (inactive),86,17,2,122,91,96,84,71,108,101,53,14,–,–,110,106,94,100
O=[N+]([O-])c1ccc(-c2nc(-c3ccc(F)cc3)c(-c3ccncc3)[nH]2)cc1,95,92% (inactive),98,103,102,122,92,102,20,13,123,110,113,90,108% (inactive),94,110,112,126,71
CC(C)n1cnc2c(NCc3ccccc3)nc(NCCCO)nc21,89,105% (inactive),92,108,88,114,87,97,85,78,111,98,100,86,108% (inactive),98,109,114,116,104
O=C1NC(=O)/C(=C\c2ccc3nccnc3c2)S1,65,83% (inactive),79,119,102,109,71,21,73,44,106,102,86,103,99% (inactive),91,46,51,90,36
Cc1nc(-c2ccccc2)c(-c2ccncc2)o1,101,104% (inactive),100,121,99,127,106,94,60,40,124,98,113,81,–,–,109,103,116,94
